# PubChem BioAssay (NCATS)
# Where “and” joins values, the source holds several entries; their conditions need not be identical. Equal values may be shown once. Records with an inconclusive call do not appear. Entries that show only a call come without a potency. Calls of active or inactive are those of the source. Calls come from the whole dose curve; as a rule, active = well fitted curve in the direction sought with a large enough effect; inconclusive = small, poorly fitted or top-dose-only effect, or another doubt; inactive = no such curve, though single readings can be large; an effect the other way counts as inactive or inconclusive. Peptide text beside a SMILES is read from it. * marks the point of attachment. AFC = O=c1cc(C(F)(F)F)c2ccc(N*)cc2o1; Hexanoyl = CCCCCC(=O)*
# What was measured:
# [1] = biological target: Cellular tumor antigen p53 (Homo sapiens) (UniProt P04637); assay: Primary qHTS for small molecule compounds that upregulate eGFP-tagged delta133p53alpha (in N-terminal) cells. (AID 2060322); conditions: NCI-H358 eGFP-delta133p53alpha fluorescence, 24 h; activation: active compounds read high; note: nearly all actives have a fitted effect of over 75% in size; note: potency is the fitted concentration of half-maximal effect; for activation: series mostly up to about 56 µM
# Cellular tumor antigen p53 (Homo sapiens), sequence (P04637 whole entry, looked up): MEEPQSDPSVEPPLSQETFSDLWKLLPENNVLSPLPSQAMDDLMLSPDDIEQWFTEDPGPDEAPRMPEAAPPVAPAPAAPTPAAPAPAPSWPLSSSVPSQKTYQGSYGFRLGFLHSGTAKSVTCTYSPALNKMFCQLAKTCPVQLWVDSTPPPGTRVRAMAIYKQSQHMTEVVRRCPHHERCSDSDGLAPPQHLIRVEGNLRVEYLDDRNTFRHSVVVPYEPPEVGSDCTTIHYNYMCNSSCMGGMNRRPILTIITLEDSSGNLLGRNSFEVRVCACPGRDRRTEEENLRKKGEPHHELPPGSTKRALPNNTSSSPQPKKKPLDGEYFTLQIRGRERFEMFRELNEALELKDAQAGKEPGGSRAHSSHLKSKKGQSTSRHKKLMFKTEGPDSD
# Procedure, shortened: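 NCI-H358 cells pre-induced 24 h with 10 ng/ml doxycycline to express N-terminal eGFP-delta133p53alpha, then dosed 24 h at 37C without doxycycline; fixed, Hoechst-stained, GFP intensity by laser scanning cytometry, normalized to DMSO (0%) and 57.5 uM 5-azacytidine (100%).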
# [2] = biological target: Aldehyde dehydrogenase, mitochondrial (Homo sapiens) (UniProt P05091); assay: qHTS for Inhibitors of the Aldehyde Dehydrogenase Family (ALDH2) Primary screen (AID 2061308); note: nearly all actives have a fitted effect of over 55% in size
# [3] = biological target: Retinaldehyde dehydrogenase 3 (Homo sapiens) (UniProt P47895); assay: qHTS for Inhibitors of the Aldehyde Dehydrogenase Family (ALDH1A3) Primary screen (AID 2061315)
Structure (SMILES),Potency [1],Potency [2],Potency [3],activation [1],"activity change, negative = inhibition [2]","activity change, negative = inhibition [3]"
CC(=O)N1CCN(C(=O)Cc2ccc(Nc3ncc(F)c(Nc4ccc(C(=O)Nc5ccccc5Cl)cc4)n3)cc2)CC1,13.5 µM (active),inactive,inactive,–,–,–
CC(O)/C=C/C1(O)C(C)C(O)C(O[C@@H]2O[C@H](CO)[C@@H](O)[C@H](O)[C@H]2O)CC1(C)C (stereo partly specified),–,inactive,inactive,-14.3% (inactive),–,–
CC(C)NC[C@H](O)COc1ccc(CCOCC2CC2)cc1,–,inactive,inactive,1.67% (inactive),–,–
Cn1ncnc1[C@@H]1c2n[nH]c(=O)c3cc(F)cc(c23)N[C@H]1c1ccc(F)cc1,–,inactive,inactive,-7.14% (inactive),–,–
O=C(Cc1ccc(-c2ccccc2)cc1)NC1CCC1,–,inactive,inactive,-1% (inactive),–,–
CC1(C(=O)O)CCCC2(C)C3CCC4CC3(CCC12)CC4=O (stereo unspecified),–,inactive,inactive,16.1% (inactive),–,–
Cc1c(CN2CCN(C(=O)C(C)O)CC2)sc2c(N3CCOCC3)nc(-c3cnc(N)nc3)nc12 (stereo unspecified),12 µM (active),inactive,inactive,–,–,–
COc1ccc2c(c1)OC[C@]1(O)c3cc4c(cc3O[C@H]21)OCO4,–,inactive,inactive,-2.68% (inactive),–,–
C/C=C(/C)C(=O)OC1C2OC2C2(CO2)C2C3OC(=O)C(C)C3CCC12C (stereo unspecified),–,inactive,inactive,18.3% (inactive),–,–
C[C@@H]1C/C=C/C=C\C=C\C=C\[C@H](O[C@@H]2O[C@H](C)[C@@H](O)[C@H](N)[C@@H]2O)C[C@@H]2O[C@](O)(C[C@@H](O)C[C@H]3O[C@@H]3/C=C/C(=O)O1)C[C@H](O)[C@H]2C(=O)O,–,inactive,inactive,13.7% (inactive),–,–
OC[C@H]1O[C@@H](Oc2ccccc2)[C@H](O)[C@@H](O)[C@@H]1O,–,inactive,inactive,-0.893% (inactive),–,–
COc1cc(OC)cc(C(=O)Nc2ccc(Cl)c(-c3nc4ccc(N(C)C)cc4[nH]3)c2)c1,–,inactive,inactive,-11.5% (inactive),–,–
CC(=O)N[C@@H](Cc1c[nH]c2ccccc12)C(=O)N[C@@H](CCC(=O)O)C(=O)N[C@@H](Cc1cnc[nH]1)C(=O)N[C@@H](CC(=O)O)C(=O)Nc1ccc2c(C(F)(F)F)cc(=O)oc2c1 (Ac-WEHD-{AFC}),–,inactive,inactive,-4.33% (inactive),–,–
CCCC(CCC)C(=O)NCc1ccc2c(cnn2-c2ccccc2OC)c1,–,inactive,inactive,-5.25% (inactive),–,–
OCC(CO[C@@H]1O[C@H](CO)[C@@H](O)[C@H](O)[C@H]1O)c1ccc2c(c1)OCO2 (stereo partly specified),–,inactive,inactive,24.1% (inactive),–,–
CC1OC(OC2CCC3(C)C(CCC4(C)C3C=CC35OCC6(CCC(C)(C)CC63)CCC45C)C2(C)CO)C(OC2OC(CO)C(O)C(O)C2O)C(O)C1OC1OC(CO)C(O)C(O)C1O (stereo unspecified),–,inactive,inactive,14.3% (inactive),–,–
COc1ccc2c(c1)C(=O)N(CCc1ccc(S(=O)(=O)NC(=O)NC3CCCCC3)cc1)C(=O)C2(C)C,–,inactive,inactive,-11.7% (inactive) and 6.33% (inactive),–,–
O=C1NC(Cc2ccccc2)C(=O)N2CCCC12 (stereo unspecified),–,inactive,inactive,-16.8% (inactive),–,–
Cc1ccc(OC[C@H](O)[C@H](C)NC(C)C)c2c1CCC2,–,inactive,inactive,10.3% (inactive),–,–
CC/C=C\CC1C(=O)C=CC1(CCCCCCCC(=O)O)OC(C)=O (stereo unspecified),–,inactive,inactive,-22.9% (inactive),–,–
CC(=O)O[C@@H]1[C@H](O[C@@H]2OC[C@](O)(CO)[C@H]2O)[C@@H](O[C@@H]2O[C@@H](C)[C@H](O)[C@@H](O)[C@H]2O)[C@H](OC(=O)[C@]23CCC(C)(C)C[C@H]2C2=CCC4[C@@]5(C)C[C@H](O)[C@H](O[C@@H]6O[C@H](C(=O)O)[C@@H](O)[C@H](O)[C@H]6O)[C@@](C)(C(=O)O)C5CC[C@@]4(C)[C@]2(C)CC3)O[C@@H]1C (stereo partly specified),–,inactive,inactive,18.3% (inactive),–,–
COC(=O)Cn1nc(-c2cccc(OC)c2)c2ccccc21,–,inactive,inactive,-1.67% (inactive),–,–
C/C(=C\CCC(C)C1CC(O)C2(C)C3CCC4C(C)(C)C(OC5OCC(O)C(O)C5O)CCC45CC35CC(O)C12C)C(=O)O (stereo unspecified),–,inactive,inactive,17.6% (inactive),–,–
C[C@@H](O)[C@H](N)C(=O)N1CCC[C@H]1C(=O)N1CCC[C@H]1C(=O)N[C@H](C(N)=O)[C@@H](C)O (H-TPPT-NH2),–,–,–,1% (inactive),5.09% [at 11.2 µM] (inactive),-29.1% [at 11.2 µM] (inactive)
C=CC(C)(C)C12CC3C(=O)NC(Cc4cnc[nH]4)C(=O)N3C1Nc1ccccc12 (stereo unspecified),–,inactive,inactive,13.4% (inactive),–,–
COc1cc2c(cc1OC)N1C(=O)C[C@@]34C=CC[N@+]5([O-])CC[C@H]2[C@H](CC3)[C@@]145,–,inactive,inactive,5.36% (inactive),–,–

Structure (SMILES),Potency [1],Potency [2],Potency [3],activation [1],"activity change, negative = inhibition [2]","activity change, negative = inhibition [3]"
CCOCc1cc(OC)c(-c2ccc(C[C@H](NC(=O)c3c(F)cccc3F)C(=O)O)cc2)c(OC)c1,–,inactive,inactive,-5.67% (inactive),–,–
C=C1C(=O)O[C@@H]2[C@H]3C(C)=CC(=O)C3=C(C)CC[C@@H]12,10.7 µM (active),inactive,inactive,–,–,–
CC(=O)O[C@H]1C[C@@H](O)C(C)(C)C2C[C@@H](OC(C)=O)[C@]3(C)C(CC[C@@]4(C)[C@H](c5ccoc5)OC(=O)[C@H]5O[C@]543)[C@]21C (stereo partly specified),–,inactive,inactive,11.6% (inactive),–,–
COC(=O)c1ccc(N2CCN(C)CC2)c(NC(=O)c2cccc(OC)c2)c1,–,inactive,inactive,9% (inactive),–,–
CC(=O)O[C@H]1C[C@@]2(C)[C@@H](C[C@@H](O)[C@H]3[C@@]4(C)CC[C@@H](O)[C@@H](C)[C@@H]4CC[C@@]32C)/C1=C(\CCC=C(C)C)C(=O)O,–,inactive,inactive,9% (inactive),–,–
CCCCCCCOc1cc2c(cc1/C(C)=C/c1ccc(C(=O)O)cc1)C(C)(C)CCS2(=O)=O,–,inactive,inactive,3% (inactive),–,–
CCOC(=O)N1c2ccc(C(F)(F)F)cc2C(N(Cc2cc(C(F)(F)F)cc(C(F)(F)F)c2)C(=O)OC)CC1CC (stereo unspecified),–,inactive,inactive,-4.3% (inactive),–,–
C/C=C/C1OC2=C(C(=O)OC2(C)O)C(O)C1O (stereo unspecified),–,inactive,inactive,28.2% (inactive),–,–
CCCCCC(=O)N1CCC[C@H]1C(=O)N[C@@H](Cc1ccc(O)cc1)C(=O)OC (Hexanoyl-Pro-Tyr-OMe),–,inactive,inactive,-3.57% (inactive),–,–
C=C(C)C1=C[C@@]2(C)C(=CC1=O)CC[C@@H](O)[C@@H]2C,–,inactive,inactive,22.1% (inactive),–,–
C/C(=C/CO)CC[C@@H]1[C@@]2(C)CCC[C@](C)(C(=O)O)C2CC[C@@]1(C)O (stereo partly specified),–,inactive,inactive,27.7% (inactive),–,–
CC1(C)CC[C@]2(C(=O)O)CC[C@]3(C)C(=CCC4[C@@]5(C)CCC(O[C@@H]6OC[C@H](O)[C@H](O)[C@H]6O[C@@H]6O[C@H](CO)[C@@H](O)[C@H](O)[C@H]6O)[C@@](C)(CO)C5CC[C@]43C)[C@@H]2C1 (stereo partly specified),–,inactive,inactive,14.3% (inactive),–,–
COc1cc(/C=C2\CCCN([C@@H](C)c3ccc(F)cc3)C2=O)ccc1-n1cnc(C)c1,–,inactive,inactive,-22.3% (inactive),–,–
C[C@H]1[C@H](C)CC[C@]2(C(=O)O)CC[C@]3(C)C(=CCC4[C@@]5(C)C[C@@H](O)[C@H](O)C(C)(C)C5CC[C@]43C)[C@H]12 (stereo partly specified),–,inactive,inactive,-9.16% (inactive),–,–
CCOC(=O)c1ccc(OCCC2CCN(c3ccc(C)nn3)CC2)cc1,–,inactive,inactive,-17.9% (inactive),–,–
Cc1ccc(-c2ncc[nH]2)cc1NC(=O)c1ccc(OCc2ccccn2)cc1,–,inactive,inactive,-2.86% (inactive),–,–
CC(/C=C/[C@]1(O)[C@@]2(C)CO[C@@]1(C)C[C@@H](O)C2)=C\C(=O)O[C@@H]1O[C@H](CO)[C@@H](O)[C@H](O)[C@H]1O,–,inactive,inactive,-16.8% (inactive),–,–
O=C(Nc1ccc(Cl)cc1F)c1ccccc1O,–,inactive,inactive,8.59% (inactive),–,–
COc1c2c(c(C)c3c1C(=O)OC3)OC1(C)CC(O)C34OC(O)(CCC3(C)C1C2)OC4(C)C (stereo unspecified),–,inactive,inactive,-6.87% (inactive),–,–
C=C1[C@@H]2CC[C@@]3(C)[C@H](c4ccoc4)OC(=O)C[C@]13O[C@H]1CC(=O)C(C)(C)[C@H](C(O)C(=O)OC)[C@]12C (stereo partly specified),–,inactive,inactive,8.04% (inactive),–,–
C/C=C(\C)C(=O)O[C@@H](C)[C@H]1CC[C@]2(O)C3CCC4C[C@@H](OC5CC(OC)C(OC6CC(OC)C(OC7CC(OC)C(OC8OC(C)C(OC9OC(CO)C(O)C(O)C9O)C(OC)C8O)C(C)O7)C(C)O6)C(C)O5)CC[C@]4(C)C3[C@H](O)[C@@H](O)[C@]12C (stereo partly specified),–,–,–,8.04% (inactive),4.67% [at 11.2 µM] (inactive),-5.31% [at 11.2 µM] (inactive)
CCN(Cc1cccnc1)C(=O)CN(c1ccc(OC)nc1)S(=O)(=O)c1ccccc1C,–,inactive,inactive,-3% (inactive),–,–
O=C(OCC12OC1C=CC(OC(=O)c1ccccc1)C2O)c1ccccc1 (stereo unspecified),–,inactive,inactive,10.7% (inactive),–,–
COC(=O)C1=CO[C@@H](O[C@@H]2O[C@H](CO)[C@@H](O)[C@H](O)[C@H]2O)[C@@H]2[C@@H](C)[C@@H](O)C(O)[C@H]12 (stereo partly specified),–,inactive,inactive,14.5% (inactive),–,–
O=S(=O)(c1ccc(Cl)cc1)N1CCN(c2ccnc3cc(Cl)ccc23)CC1,–,inactive,inactive,-12.5% (inactive),–,–
CC(C)CC1NC(=O)C(C)NC(=O)C(CC(C)C)OC(=O)CCCNC1=O (stereo unspecified),–,inactive,inactive,-2.68% (inactive),–,–
